Structures are written as SMILES. Calls of active or inactive are those of the source. How the source made its calls: active means hit-call score of the fitted dose curve at least 0.9, where 1 is the maximum; inactive means score below 0.9.

The target of assay [1] is Bile acid receptor (Homo sapiens) (UniProt Q96RI1). Description: ATG_IR1_CIS: Attagene CIS-FACTORIAL HepG2 Assay for human Nuclear Receptor Subfamily 1 Group H Member 4 (NR1H4), IR1 submotif (AID 2282946). To be noted: IR1 reporter transcription, actives raise or lower the signal. The procedure, abridged: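 Transient MRTU transfection, HepG2; 24 h dosing; RNA → RT-PCR → 6-FAM primer extension → HpaI digest → capillary electrophoresis fluorescence. Gain/loss of signal fitted relative to DMSO.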
Chain of Bile acid receptor (Homo sapiens) (Q96RI1 whole entry, looked up): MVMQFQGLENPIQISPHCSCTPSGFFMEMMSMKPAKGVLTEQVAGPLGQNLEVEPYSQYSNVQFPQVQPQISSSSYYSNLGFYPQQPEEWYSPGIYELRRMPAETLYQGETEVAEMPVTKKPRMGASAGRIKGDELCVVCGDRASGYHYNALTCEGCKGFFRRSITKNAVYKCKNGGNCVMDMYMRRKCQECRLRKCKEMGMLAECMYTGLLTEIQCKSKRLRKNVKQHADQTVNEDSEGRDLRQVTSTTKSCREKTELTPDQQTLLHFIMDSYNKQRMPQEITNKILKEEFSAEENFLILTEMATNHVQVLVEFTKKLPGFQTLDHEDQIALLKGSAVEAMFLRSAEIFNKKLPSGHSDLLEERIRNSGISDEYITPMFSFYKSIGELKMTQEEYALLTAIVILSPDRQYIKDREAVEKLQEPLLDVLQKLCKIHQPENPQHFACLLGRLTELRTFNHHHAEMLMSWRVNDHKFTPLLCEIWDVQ

Assay [2] can be described thus: ATG_GRE_CIS: Attagene CIS-FACTORIAL HepG2 Assay for human Glucocorticoid Response Elements (GRE) (AID 2282947). To be noted: HepG2 GRE cis-reporter, Attagene multiplex mRNA; actives raise or lower the signal. The procedure, abridged:
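HepG2 cells transiently transfected with multiple cis-promoter reporter units measure endogenous TF activity; 24 h compound exposure. Reporter mRNA quantified by RT-PCR, FAM labelling, HpaI digestion and capillary electrophoresis; bidirectional fit vs DMSO baseline.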

Assay [3] in a line: ATG_ISRE_CIS: Attagene CIS-FACTORIAL HepG2 Assay for human Interferon Regulatory Factor 1 (IRF1) binding to an Interferon-Stimulated Response Element (ISRE) (AID 2282948). To be noted: HepG2 ISRE cis-reporter (Attagene), mRNA transcription readout; actives raise or lower the signal. The procedure, abridged:
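Transiently transfected HepG2 cells carrying cis-element reporter units, dosed 24 hours. Reporter mRNA quantified by RT-PCR, fluorescent primer extension, HpaI digestion and capillary electrophoresis. Bidirectional fitting relative to DMSO.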

A short description of assay [4]: ATG_M_06_CIS: Attagene CIS-FACTORIAL HepG2 Assay for M06 Transcription Factor (Internal Marker) (AID 2282950). To be noted: HepG2 Attagene CIS-FACTORIAL M06 internal marker reporter; actives raise or lower the signal. The procedure, abridged: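 Terse: HepG2, transient MRTU transfection (FuGene 6), 24 h dosing; total RNA, oligo(dT) RT, PCR, FAM label, HpaI cut, capillary electrophoresis; bidirectional fit vs DMSO baseline; background-control endpoint.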

In assay [5] the target is Hypoxia-inducible factor 1-alpha (Homo sapiens) (UniProt Q16665). Description: ATG_HIF1a_CIS: Attagene CIS-FACTORIAL HepG2 Assay for human Hypoxia Inducible Factor 1 (HIF1A) (AID 2282951). To be noted: HepG2 Attagene cis-factorial HIF1a reporter transcription; actives raise or lower the signal. A digest of the protocol:
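Transient MRTU transfection of human HepG2 liver cells, 24 h compound treatment, then total RNA isolation, oligo(dT) reverse transcription, PCR amplification, fluorescent labelling and capillary electrophoresis of reporter fragments. Gain or loss relative to DMSO.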

Assay [6] is described as follows: ATG_MRE_CIS: Attagene CIS-FACTORIAL HepG2 Assay for human Metal Responsive Element (MRE) (AID 2282954). The conditions noted are these: HepG2 MRE cis-reporter transcription, Attagene multiplex; actives raise or lower the signal. The procedure, abridged:
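HepG2 cells transiently transfected with multiple cis-element reporter units measure endogenous MTF1-driven transcription. After 24 h compound exposure, reporter mRNA is quantified by RT-PCR with 6-FAM labelling, HpaI digestion and capillary electrophoresis; bidirectional fits versus DMSO.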

A short description of assay [7]: ATG_PBREM_CIS: Attagene CIS-FACTORIAL HepG2 Assay for human Phenobarbital-responsive Enhancer Module (PBREM) (AID 2282955). The conditions noted are these: HepG2 PBREM cis-reporter, Attagene multiplexed transcription; actives raise or lower the signal. The procedure, abridged: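 Endogenous transcription factors in human liver HepG2 cells drive a PBREM cis-element reporter, whose transcript level after 24 h treatment is quantified by RT-PCR with capillary electrophoresis; activity fitted in both directions against DMSO.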

Assay [8] is described as follows: ATG_PXRE_CIS: Attagene CIS-FACTORIAL HepG2 Assay for human Pregnane X Receptor Element (PXRE) (AID 2282957). To be noted: HepG2 Attagene CIS-FACTORIAL PXRE reporter, mRNA; actives raise or lower the signal. A digest of the protocol: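 Multiplexed cis-reporter assay in transiently transfected human HepG2 cells; 24 h chemical exposure. Reporter transcripts quantified by RT-PCR with fluorescent labeling and capillary electrophoresis.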

Assay [9] is described as follows: ATG_PPRE_CIS: Attagene CIS-FACTORIAL HepG2 Assay for human Peroxisome Proliferator-activated Response Element (PPRE) (AID 2282958). To be noted: HepG2 PPRE cis-element reporter, Attagene transcription factor profiling; actives raise or lower the signal. The procedure, abridged:
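HepG2, transient MRTU transfection (cis promoter elements, endogenous TFs). 24 h dosing. RNA → oligo(dT) RT → PCR → 6-FAM primer extension → HpaI digest → CE. Bidirectional fit vs DMSO.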

A short description of assay [10]: ATG_RORE_CIS: Attagene CIS-FACTORIAL HepG2 Assay for human RAR-related Orphan Receptor Element (RORE) (AID 2282959). The conditions noted are these: HepG2 Attagene cis-factorial RORE reporter, mRNA; actives raise or lower the signal. The procedure, abridged:
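Transient MRTU transfection of human HepG2 liver cells (FuGene 6); 24 h compound exposure; TriZol RNA, oligo(dT) RT, PCR, FAM labeling, HpaI cut, CE fragment analysis. DMSO = negative control/baseline.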

Assay [11] can be described thus: ATG_Sox_CIS: Attagene CIS-FACTORIAL HepG2 Assay for human SRY-box transcription factor (SOX) (AID 2282960). To be noted: HepG2 Attagene cis-factorial SOX reporter, mRNA; actives raise or lower the signal. The procedure, abridged: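 Endogenous factor activity in human liver HepG2 cells carrying transfected cis-regulated reporter units. RNA taken 24 h post-dose, reverse-transcribed, PCR-amplified and sized by capillary electrophoresis. Gain or loss of signal fitted relative to DMSO.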

Assay [12] deals with Transcription factor Sp1 (Homo sapiens) (UniProt P08047). Description: ATG_Sp1_CIS: Attagene CIS-FACTORIAL HepG2 Assay for human Specificity Protein 1 (Sp1) (AID 2282961). To be noted: HepG2 Sp1 cis-reporter transcription, actives raise or lower the signal. A digest of the protocol: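 Transient MRTU-transfected HepG2, 24 h compound exposure. Total RNA → oligo(dT) RT → PCR of reporter → 6-FAM primer extension → HpaI digest → CE. Endpoint fitted both directions vs DMSO.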
Chain of Transcription factor Sp1 (Homo sapiens) (P08047 whole entry, looked up): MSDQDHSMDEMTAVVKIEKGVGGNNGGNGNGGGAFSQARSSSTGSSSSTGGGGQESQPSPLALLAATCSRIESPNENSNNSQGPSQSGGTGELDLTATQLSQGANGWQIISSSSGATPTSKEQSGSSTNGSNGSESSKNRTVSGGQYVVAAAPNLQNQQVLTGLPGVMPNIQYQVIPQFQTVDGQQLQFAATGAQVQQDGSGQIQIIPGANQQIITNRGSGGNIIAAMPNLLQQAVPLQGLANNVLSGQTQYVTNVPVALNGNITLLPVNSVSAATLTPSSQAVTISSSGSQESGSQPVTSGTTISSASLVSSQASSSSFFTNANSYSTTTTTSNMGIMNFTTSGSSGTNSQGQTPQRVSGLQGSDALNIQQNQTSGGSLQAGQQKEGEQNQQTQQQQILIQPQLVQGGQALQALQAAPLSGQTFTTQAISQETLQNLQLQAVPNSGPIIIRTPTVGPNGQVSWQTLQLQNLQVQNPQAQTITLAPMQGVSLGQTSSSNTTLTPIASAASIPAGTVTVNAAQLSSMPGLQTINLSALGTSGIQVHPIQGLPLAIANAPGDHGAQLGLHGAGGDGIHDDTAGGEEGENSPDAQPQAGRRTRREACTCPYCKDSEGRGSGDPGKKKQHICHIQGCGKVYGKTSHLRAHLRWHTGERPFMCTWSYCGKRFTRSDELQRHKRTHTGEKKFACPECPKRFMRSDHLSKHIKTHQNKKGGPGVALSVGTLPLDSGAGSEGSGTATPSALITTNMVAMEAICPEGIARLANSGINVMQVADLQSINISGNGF

A short description of assay [13]: ATG_SREBP_CIS: Attagene CIS-FACTORIAL HepG2 Assay for human Sterol Regulatory Element Binding (SREBP) (AID 2282962). The conditions noted are these: HepG2 Attagene cis-factorial SREBP reporter, mRNA; actives raise or lower the signal. The procedure, abridged:
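HepG2 cells transiently transfected with multiplexed cis-promoter reporter units sensing endogenous transcription factors; reporter mRNA measured 24 h after dosing by RT-PCR, 6-FAM labeling, HpaI digestion and capillary electrophoresis. Bidirectional fit versus DMSO.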

In assay [14] the target is Signal transducer and activator of transcription 3 (Homo sapiens) (UniProt P40763). Description: ATG_STAT3_CIS: Attagene CIS-FACTORIAL HepG2 Assay for human Signal Transducer and Activator of Transcription 3 (STAT3) (AID 2282963). The conditions noted are these: HepG2, Attagene cis-factorial STAT3 reporter transcription; actives raise or lower the signal. A digest of the protocol:
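HepG2 cells transiently transfected with cis-element-driven multiple reporter transcription units; after 24 h chemical exposure, reporter mRNA measured by RT-PCR, 6-FAM primer-extension labelling, HpaI digestion and capillary electrophoresis. Bidirectional fitting versus DMSO baseline.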

The nature of assay [15]: ATG_TA_CIS: Attagene CIS-FACTORIAL HepG2 Assay for human TA Basal Promoter (AID 2282964). To be noted: HepG2 Attagene CIS-factorial TA basal promoter reporter; actives raise or lower the signal. A digest of the protocol: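 Transfected HepG2, 24 h compound exposure; RNA → RT-PCR → FAM primer extension → HpaI cut → CE fluorescence. Gain/loss-of-signal fitted against DMSO negative control. Background-control readout.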

Assay [16] has as its target Heat shock factor protein 1 (Homo sapiens) (UniProt Q00613). Description: ATG_HSE_CIS: Attagene CIS-FACTORIAL HepG2 Assay for human Heat Shock Transcription Factor 1 (HSE) (AID 2282953). To be noted: HepG2 HSE cis-reporter, Attagene RNA transcription; actives raise or lower the signal. A digest of the protocol:
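Read-out: fluorescence of reporter-specific RT-PCR fragments separated by capillary electrophoresis. HepG2 carrying transfected cis-element reporter units; 24 h dosing; activity fitted in both directions relative to DMSO baseline.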

Assay [17] addresses Paired box protein Pax-6 (Homo sapiens) (UniProt P26367). Put plainly: ATG_Pax6_CIS: Attagene CIS-FACTORIAL HepG2 Assay for human Paired Box 6 (PAX6) (AID 2282956). The conditions noted are these: HepG2 CIS-FACTORIAL PAX6 reporter transcription, RNA readout; actives raise or lower the signal. The procedure, abridged:
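HepG2 cells transiently transfected with cis-promoter-driven multiplexed reporter units sensing endogenous transcription factor activity; 24 h chemical exposure. Reporter mRNA quantified by RT-PCR, 6-FAM labelling, HpaI digestion and capillary electrophoresis; bidirectional fit versus DMSO baseline.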

Assay [18] is described as follows: ATG_TCF_b_cat_CIS: Attagene CIS-FACTORIAL HepG2 Assay for human T-Cell-Factor with beta-catenin (TCF/b-cat) (AID 2282965). The conditions noted are these: HepG2 TCF/beta-catenin cis-reporter transcription, actives raise or lower the signal. A digest of the protocol:
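In this cis-format system, transfected HepG2 cells report endogenous transcription factor activity. Readout after 24 h exposure is reporter transcript abundance from RT-PCR and capillary electrophoresis, analysed for gain or loss of signal versus DMSO.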

A short description of assay [19]: ATG_M_32_CIS: Attagene CIS-FACTORIAL HepG2 Assay for M32 Transcription Factor (Internal Marker) (AID 2282949).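 Further: background control marker of the multiplexed CIS panel rather than a real target.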 To be noted: HepG2 Attagene cis-factorial M32 reporter, mRNA; actives raise or lower the signal. The procedure, abridged: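 Following 24 h chemical exposure of HepG2 cells transiently expressing cis-promoter reporter constructs, reporter transcript levels were determined by RT-PCR with fluorescent labelling and capillary electrophoresis, then fitted bidirectionally against DMSO.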

Assay [20] addresses Hepatocyte nuclear factor 6 (Homo sapiens) (UniProt Q9UBC0). Put plainly: ATG_HNF6_CIS: Attagene CIS-FACTORIAL HepG2 Assay for human Hepatocyte Nuclear Factor 6 (HNF6) (AID 2282952). To be noted: HepG2 Attagene cis-factorial HNF6 reporter transcription; actives raise or lower the signal. A digest of the protocol:
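Cells are HepG2 carrying transiently transfected cis-promoter reporter units. Treatment lasts 24 h, after which reporter transcripts are reverse-transcribed, amplified, FAM-labelled and sized by capillary electrophoresis. DMSO serves as baseline.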

Chain of Hypoxia-inducible factor 1-alpha (Homo sapiens) (Q16665 whole entry, looked up, the tested form may be a part): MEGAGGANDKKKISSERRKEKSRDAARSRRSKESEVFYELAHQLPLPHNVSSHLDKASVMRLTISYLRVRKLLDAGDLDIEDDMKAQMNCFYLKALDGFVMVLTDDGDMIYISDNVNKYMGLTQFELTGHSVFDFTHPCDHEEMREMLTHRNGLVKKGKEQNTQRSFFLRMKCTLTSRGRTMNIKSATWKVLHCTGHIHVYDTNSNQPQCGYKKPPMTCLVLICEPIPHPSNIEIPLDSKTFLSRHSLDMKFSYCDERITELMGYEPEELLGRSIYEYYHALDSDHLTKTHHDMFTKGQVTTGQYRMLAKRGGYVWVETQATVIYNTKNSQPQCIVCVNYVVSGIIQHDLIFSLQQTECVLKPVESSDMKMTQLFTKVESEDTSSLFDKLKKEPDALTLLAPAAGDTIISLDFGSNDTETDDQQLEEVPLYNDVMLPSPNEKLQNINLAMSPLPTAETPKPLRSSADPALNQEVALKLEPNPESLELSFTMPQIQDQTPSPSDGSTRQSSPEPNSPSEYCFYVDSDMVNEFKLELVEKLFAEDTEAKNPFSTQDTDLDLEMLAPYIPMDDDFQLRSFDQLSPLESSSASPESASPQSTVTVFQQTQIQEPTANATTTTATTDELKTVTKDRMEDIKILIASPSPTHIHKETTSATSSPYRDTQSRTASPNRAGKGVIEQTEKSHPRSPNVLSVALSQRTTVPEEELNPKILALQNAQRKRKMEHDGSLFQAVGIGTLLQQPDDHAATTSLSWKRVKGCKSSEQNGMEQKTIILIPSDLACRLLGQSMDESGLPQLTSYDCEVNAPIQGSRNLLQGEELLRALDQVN
Chain of Heat shock factor protein 1 (Homo sapiens) (Q00613 whole entry, looked up, the tested form may be a part): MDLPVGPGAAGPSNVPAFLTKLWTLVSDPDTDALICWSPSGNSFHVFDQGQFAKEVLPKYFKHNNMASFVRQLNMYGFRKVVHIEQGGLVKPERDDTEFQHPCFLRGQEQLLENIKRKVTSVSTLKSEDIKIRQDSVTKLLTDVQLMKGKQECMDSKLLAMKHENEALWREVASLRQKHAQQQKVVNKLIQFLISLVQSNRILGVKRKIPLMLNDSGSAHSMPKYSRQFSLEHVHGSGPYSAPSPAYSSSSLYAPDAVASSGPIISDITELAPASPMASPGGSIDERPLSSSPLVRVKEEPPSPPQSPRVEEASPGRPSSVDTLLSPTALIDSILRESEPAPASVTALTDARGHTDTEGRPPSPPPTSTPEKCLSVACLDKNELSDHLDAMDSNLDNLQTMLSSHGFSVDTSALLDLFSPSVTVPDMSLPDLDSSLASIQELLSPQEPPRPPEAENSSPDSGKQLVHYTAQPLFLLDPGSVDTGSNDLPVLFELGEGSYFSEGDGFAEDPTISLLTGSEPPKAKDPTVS
Chain of Hepatocyte nuclear factor 6 (Homo sapiens) (Q9UBC0 whole entry, looked up): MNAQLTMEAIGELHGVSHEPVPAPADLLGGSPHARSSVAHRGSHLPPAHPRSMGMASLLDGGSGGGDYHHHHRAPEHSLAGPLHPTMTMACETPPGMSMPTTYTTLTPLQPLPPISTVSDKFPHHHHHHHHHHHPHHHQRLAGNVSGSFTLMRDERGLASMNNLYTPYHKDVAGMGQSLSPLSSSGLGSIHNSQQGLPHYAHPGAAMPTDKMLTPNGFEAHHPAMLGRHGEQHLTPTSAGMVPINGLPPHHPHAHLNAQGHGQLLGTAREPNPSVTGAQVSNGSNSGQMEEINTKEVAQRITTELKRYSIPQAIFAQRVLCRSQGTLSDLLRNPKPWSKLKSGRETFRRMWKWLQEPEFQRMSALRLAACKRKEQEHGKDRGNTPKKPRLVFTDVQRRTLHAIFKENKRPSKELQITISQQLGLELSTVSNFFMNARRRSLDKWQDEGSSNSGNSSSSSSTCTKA
Chain of Paired box protein Pax-6 (Homo sapiens) (P26367 whole entry, looked up): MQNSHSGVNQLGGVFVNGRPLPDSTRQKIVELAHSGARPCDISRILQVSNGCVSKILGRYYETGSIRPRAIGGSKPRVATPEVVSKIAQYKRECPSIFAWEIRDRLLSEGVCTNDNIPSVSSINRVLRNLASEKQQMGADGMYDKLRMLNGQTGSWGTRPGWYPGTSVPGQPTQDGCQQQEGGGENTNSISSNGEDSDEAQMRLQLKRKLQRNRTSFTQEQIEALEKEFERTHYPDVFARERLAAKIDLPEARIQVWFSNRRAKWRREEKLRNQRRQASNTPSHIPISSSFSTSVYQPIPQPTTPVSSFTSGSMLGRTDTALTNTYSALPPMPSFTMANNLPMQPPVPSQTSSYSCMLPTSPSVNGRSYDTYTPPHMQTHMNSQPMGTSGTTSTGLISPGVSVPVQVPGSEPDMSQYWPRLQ
Chain of Signal transducer and activator of transcription 3 (Homo sapiens) (P40763 whole entry, looked up): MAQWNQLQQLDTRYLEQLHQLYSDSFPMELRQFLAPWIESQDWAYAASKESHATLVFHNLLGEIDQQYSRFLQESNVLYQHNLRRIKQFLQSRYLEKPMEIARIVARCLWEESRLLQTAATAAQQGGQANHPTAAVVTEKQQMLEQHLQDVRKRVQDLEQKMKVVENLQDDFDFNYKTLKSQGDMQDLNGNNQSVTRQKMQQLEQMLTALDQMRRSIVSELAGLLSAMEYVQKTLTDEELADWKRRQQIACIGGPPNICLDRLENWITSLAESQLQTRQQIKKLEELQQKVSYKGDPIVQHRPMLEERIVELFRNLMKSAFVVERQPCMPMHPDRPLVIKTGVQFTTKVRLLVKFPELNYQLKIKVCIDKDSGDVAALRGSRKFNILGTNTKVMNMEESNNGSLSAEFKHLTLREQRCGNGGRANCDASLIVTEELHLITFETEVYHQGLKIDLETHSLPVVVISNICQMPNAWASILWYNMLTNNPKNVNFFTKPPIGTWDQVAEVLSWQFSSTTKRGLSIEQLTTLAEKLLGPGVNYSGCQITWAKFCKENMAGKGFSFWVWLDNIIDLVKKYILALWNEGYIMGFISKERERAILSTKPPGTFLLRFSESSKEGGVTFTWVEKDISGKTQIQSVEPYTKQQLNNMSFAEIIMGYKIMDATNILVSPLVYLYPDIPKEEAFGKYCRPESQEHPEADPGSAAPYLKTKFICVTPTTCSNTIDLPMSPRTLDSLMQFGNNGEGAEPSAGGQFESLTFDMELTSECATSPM

For the molecule `C[C@H]1C[C@@H](O)CC(C)(C)C1`, the result in [1], in assay [2], in [3], in assay [4], in assay [5] and in assay [6] was inactive. Moreover, the outcome in assay [7], in assay [9], in assay [10], in [11], in assay [12] and in assay [13] was inactive. The call in [14] and in assay [15] was inactive. In [8], the concentration at half-maximal activity (AC50) is 68.4 µM (active).
Turning to `O=C1c2ccccc2C(=O)c2c(O)ccc(O)c21`, the molecule was classed as inactive in [1], in [2], in [3], in assay [4], in [5] and in assay [16]. Further, the outcome in assay [6], in assay [7], in [17], in assay [10], in assay [11] and in assay [12] was inactive. Also, the molecule was called inactive in assay [13], in assay [14], in assay [15] and in assay [18]. For the same molecule, in assay [8], the half-maximal activity concentration (AC50) was 7.05 µM (active).
For `C#CC(C)N(C)C(=O)Nc1ccc(Cl)cc1` (centres undefined), the result in assay [1], in assay [3], in [19], in [4], in assay [5] and in assay [20] was inactive. Also, the outcome in [16], in assay [6], in [7], in assay [17], in [9] and in assay [10] was inactive. For the same molecule, the molecule was classed as inactive in assay [11], in assay [12], in assay [13], in assay [14], in assay [15] and in assay [18]. In addition, the AC50 in assay [8] was 8.86 µM (active).
Take `CCOC(=O)CC(C)O` (centres undefined): the call in assay [1], in assay [3], in [19], in assay [4], in assay [5] and in assay [20] was inactive. For the same molecule, the call in [16], in [6], in [7], in assay [17], in assay [8] and in assay [9] was inactive. The molecule was classed as inactive in assay [10], in [11], in assay [12], in [13], in assay [14] and in assay [15]. In assay [18], the call was inactive.
Consider `CCCOCCO`, for which the molecule was classed as inactive in assay [1], in [2], in [3], in [19], in assay [20] and in assay [16]. The molecule was called inactive in assay [6], in assay [7], in assay [17], in [8], in [11] and in assay [12]. The call in [13] and in [14] was inactive.

The term AC50 denotes the concentration giving half of the maximal activity seen.

(Values after PubChem BioAssay (EPA / NIEHS).)
